26 compounds from PubChem BioAssay AID652257 (The Scripps Research Institute Molecular Screening Center, 2013) can be followed below.

Among all 370,000 compounds or so, about 4,800 (1.3%) were called active. The sample holds actives, similar compounds and a random draw of the others, so the mix is not that of the screen. Unmarked numbers belong to inactive results.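 How the source made its calls: active means inhibition above about 21% made by adding two undisclosed values (limit read from the data); inactive means the rest.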

Protein arginine N-methyltransferase 1 (Homo sapiens), sequence (Q99873 whole entry, looked up): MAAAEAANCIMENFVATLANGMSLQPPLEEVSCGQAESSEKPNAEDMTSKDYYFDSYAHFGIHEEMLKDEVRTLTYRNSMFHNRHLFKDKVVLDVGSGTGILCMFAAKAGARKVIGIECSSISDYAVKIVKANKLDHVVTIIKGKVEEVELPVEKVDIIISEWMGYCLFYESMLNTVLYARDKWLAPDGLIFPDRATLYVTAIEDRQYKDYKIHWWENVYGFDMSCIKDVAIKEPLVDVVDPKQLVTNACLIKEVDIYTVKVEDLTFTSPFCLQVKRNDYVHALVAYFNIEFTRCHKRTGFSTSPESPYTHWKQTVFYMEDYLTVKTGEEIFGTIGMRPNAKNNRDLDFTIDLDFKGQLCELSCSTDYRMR

This test concerns the target Protein arginine N-methyltransferase 1 (Homo sapiens) (UniProt Q99873). Kind of test: PRMT1 methyltransferase inhibitors, primary screen, biochemical, fluorescence polarization (AID 652257). To be noted: recombinant PRMT1, activity-based probe fluorescence polarization; at 2.79 µM; stronger effect = higher value.
`Cc1ccccc1CCC[C@@H](CC1CCCCC1)CN(C)C(=O)Oc1ccccc1`: the inhibition – broadly, the relative decrease from the control value, in per cent – is 0.94%.

For the compound `CC(C)CN1CCN(Cc2ccccc2C(F)(F)F)CC1CCO` (stereo unspecified), the inhibition was 0.64%.

Turning to `CCOC(=O)C1(Cc2ccc(Cl)cc2)CCN(C(C)CCn2cccn2)CC1` (stereo unspecified), the inhibition is -1.84%.

Take `COC(=O)C1=C(c2cc3ccccc3s2)C[C@@H]2CC[C@H]1N2C(=O)NCc1cccc2ccccc12`: the inhibition was -3.89%.

Take `CCOc1cccc(=NC2CCCCC2)c2c(C)[nH]c(C)c12`: the inhibition is 24.5% (active).

With `COc1cc2nc(N3CCN(C(=O)[C@@H]4CCCO4)CC3)nc(N)c2cc1OC`, the inhibition is -2.88%.

Regarding `O=S(=O)(c1ccccc1)N1CCC2CCNC2C1` (stereo unspecified), the inhibition was -4.47%.

In the case of `CCC(C)NC1(c2ccccc2)CCCCC1` (stereo unspecified), the inhibition was -3.67%.

Take `Fc1ccc(N2CCN(Cc3ccc4c(c3)OCO4)CC2)cc1`: the inhibition was -0.82%.

Consider `CS(=O)(=O)N1CCC2CCNC2C1` (stereo unspecified), for which the inhibition is -2.72%.

Take `Cc1ccc2c(c1)=C/C(=C\c1c(O)[nH]c(=O)[nH]c1=O)C(=O)N=2`: the inhibition was 7.2%.

On to `CC(C(=O)Nc1ccc(Cl)cc1Cl)N1CC=C(c2ccccc2)CC1` (stereo unspecified), for which the inhibition was -2.84%.

With `CCC(=NCCc1ccccc1)c1c(O)n(C2CCCCC2)c(=O)[nH]c1=O`, the inhibition is -0.77%.

With `Brc1ccc2c(c1)CNCc1cnnn1-2`, the inhibition was -6.53%.

For the compound `Cc1cc(/C=C2/C(=O)NC(=O)N(Cc3ccco3)C2=O)c(C)n1-c1ccc(C(=O)O)cc1`, the inhibition was 42% (active).

Turning to `COc1ccc2c(c1)[C@@]13CCCCC1[C@@H](C2)NCC3` (stereo partly specified), the inhibition was 0.98%.

For the compound `CCOC(=O)c1c(-c2ccccc2)oc2ccc(OC(=O)N(C)C)cc12`, the inhibition is 2.78%.

Regarding `CC(=O)C1(O)CCC2C3CCC4=C(Cl)C(=O)CCC4(C)C3CCC21C` (stereo unspecified), the inhibition was -3.26%.

For `O=C1NC(=O)N(Cc2ccco2)C(=O)/C1=C\c1ccc(-c2ccc(F)cc2)o1`, the inhibition was 25% (active).

On to `COc1ccc(N2C(=O)/C(=C/c3ccco3)C(=O)NC2=S)cc1`, for which the inhibition was 41.9% (active).

Turning to `CC1CNCCN1c1ccc(Cl)cc1` (stereo unspecified), the inhibition is -2.9%.

For the compound `CCCCC(=O)N/N=C/c1c(O)n(CCC2=CCCCC2)c(=O)[nH]c1=O`, the inhibition is 4.46%.

Regarding `O=C(O)COc1ccccc1/C=C1\C(=O)NC(=O)N(CCC2=CCCCC2)C1=O`, the inhibition was 21.6% (active).

For `O=C1NC(=O)N(c2ccccc2)C(=O)/C1=C/c1ccc([N+](=O)[O-])s1`, the inhibition is 30.1% (active).

Consider `Cc1cc(C=C2C(=O)NC(=O)NC2=O)c(C)n1-c1ccncc1`, for which the inhibition is 3.52%.

In the case of `Cc1c(Oc2cc(NN3CCCCC3)c([N+](=O)[O-])cc2[N+](=O)[O-])cccc1[N+](=O)[O-]`, the inhibition is 0.33%.
